Bioassay records deposited in PubChem BioAssay by The Scripps Research Institute Molecular Screening Center.
HTR5A ag ctr: HTR5A agonists in luminescence cell assay, primary screen, counter-screen for OPRM1-OPRD1 heterodimer agonist project, full-deck HTS | activation, % at 9.3 µM | actives 0.61% (n = 340,000) | 5-hydroxytryptamine receptor 5A (Homo sapiens), P47898 | cell-based; in the data active = activation mostly above about 9.5%, no sharp cut-off; inactive = mostly below about 7.6%;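 also: 0% = cells with vehicle only and 100% = reference agonist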
HTR5A inv ctr: HTR5A inverse agonists in luminescence cell assay, primary screen, counter-screen for OPRM1-OPRD1 heterodimer inverse agonist project, full-deck HTS. 5-hydroxytryptamine receptor 5A (Homo sapiens), P47898. HTR5A cell line, inverse agonism. actives 0.083% (n = 340,000). inhibition, % at 9.3 µM; in the data active = inhibition mostly above about 23%, no sharp cut-off; inactive = mostly below about 18%;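 also: 0% = cells with DMSO and 100% = no-cell wells with DMSO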
MOR-DOR inv ag: inverse agonists of MOR-DOR heterodimerization, primary screen, cell-based, luminescence; cell-based MOR-DOR heterodimer luminescence, inverse agonism; inhibition, % at 9.3 µM; actives 0.21% (n = 340,000); in the data active = inhibition above about 22%, passing the limit was not always enough;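 also: 0% = cells with DMSO and 100% = wells without cells with DMSO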
MOR-DOR ag: agonists of OPRM1-OPRD1 heterodimerization, primary screen, cell-based, luminescence; Mu-type opioid receptor (Homo sapiens) + Delta-type opioid receptor (Homo sapiens), …; cells; activation, % at 9.3 µM; actives 0.3% (n = 340,000);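 also: 0% = vehicle-treated cells and 100% = reference agonist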
MOR-DOR ag conf: agonists of MOR-DOR heterodimerization, confirmation, cell-based, luminescence | cells, luminescence complementation | shares compounds with MOR-DOR ag | actives 45% (n = 830) | activation, % at 9.3 µM;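 also: 0% = vehicle-treated cells and 100% = reference agonist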
HTR5A ag ctr2: HTR5A agonists in cells, counter-screen for OPRM1-OPRD1 heterodimer agonist project, cell-based, luminescence. shares compounds with MOR-DOR ag. HTR5A agonist counterscreen. activation, % at 9.3 µM. actives 8% (n = 830); in the data active = activation above about 17%;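 also: 0% = vehicle-treated cells and 100% = reference agonist response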
* marks the source's active call; other numbers are inactive results; i = inactive; . = not tested or not shown. A selection: hits, their analogues and other compounds. The true share with any hit is near 1.1%. Rule as the data show it, unless noted: active = activation above about 18%; inactive = the rest.

SMILES	HTR5A ag ctr	HTR5A inv ctr	MOR-DOR inv ag	MOR-DOR ag	MOR-DOR ag conf	HTR5A ag ctr2
COc1ccc(C2Nc3ccccc3C(=O)N2Cc2ccco2)cc1COc1ccc(NC(C)=O)cc1 (configuration not stated)	7	-10	i	117*	68*	-3
CC(C)(C)c1csc(N/N=C/c2ccc(O)cc2)n1	-1	4	-84	18*	49*	1
CCCCn1c(N)c(N(CC(C)C)C(=O)c2cc(S(=O)(=O)N3CCCCC3)ccc2C)c(=O)[nH]c1=O	1	-8	3	0	.	.
Nn1c(-c2ccccc2Cl)nnc1-c1ccccc1Cl	3	-10	-98	18*	0	5
CN(C)C(CNC(=O)c1ccc2ccccc2n1)c1ccccc1 (configuration not stated)	3	-8	-437	58*	-2	0
CCN1CCN(c2ccc([N+](=O)[O-])c(Sc3nc4ccccc4[nH]3)c2)CC1	-4	10	-457	76*	69*	-3
CN(Cc1ccc(C(C)(C)C)cc1)C(=O)c1ccc2c(=O)n3c(nc2c1)CCC3	2	-7	15	-3	.	.
O=C(O)c1cccc(N/N=C(\N=Nc2ccccc2)c2ccccc2)c1	-1	24	25	-4	.	.
C[C@H]1O[C@@H](O[C@H]2[C@@H](O)C[C@H](O[C@H]3[C@@H](O)C[C@H](O[C@H]4CC[C@@]5(C)[C@H](CC[C@@H]6[C@@H]5C[C@@H](O)[C@]5(C)[C@@H](C7=CC(=O)OC7)CC[C@]65O)C4)O[C@@H]3C)O[C@@H]2C)C[C@H](O)[C@@H]1O	28	-94	-359	65*	2	105*
CN(C)C1(CNC(=O)C2CCN(S(=O)(=O)c3ccccc3C(F)(F)F)CC2)CCCCC1	0	-22	0	0	.	.
CN(C)C(CNC(=O)c1cccc(C(F)(F)F)c1)c1ccco1 (configuration not stated)	-1	18	-117	18*	45*	0
COc1ccc2ccn(S(=O)(=O)c3ccccc3)c2c1	5	12	1	0	.	.
Clc1cccc(Cl)c1CSc1nnc(-c2ccncc2)s1	2	4	-105	21*	8	5
CCN1CCN(c2c(S(=O)(=O)c3ccc(C)c(C)c3)cnc3ccc(F)cc23)CC1	-3	8	-314	53*	12	-3
COc1ccc(C(CNC(=O)Cc2ccc(-c3ccccc3)cc2)N(C)C)cc1 (configuration not stated)	1	-2	i	320*	-3	-4
CCCc1cc(=O)oc2c(C)c(O[C@@H]3O[C@H](CO)[C@@H](O)[C@H](O)[C@H]3O)ccc12	-3	11	2	0	.	.
O=C(CC1C(=O)NCCN1Cc1cccc(F)c1F)NCCCC1CCCC1 (configuration not stated)	-3	15	11	-2	.	.
O=C(COC(=O)/C=C/c1ccc(C(F)(F)F)cc1)NC1CCS(=O)(=O)C1 (configuration not stated)	6	-17	-7	1	.	.
CC1CCN(CC(=O)N2c3ccccc3CC2C)CC1 (configuration not stated)	0	-21	-1	0	.	.
COc1ccc2c(Cl)c(-c3nnc4n3CCCCC4)sc2c1	4	-11	-455	81*	15	5
CC(=O)c1ccc(OCCn2c(SCC(=O)O)nc3ccccc32)cc1	0	-5	9	-2	.	.
COc1ccc(CCNC(=O)CC2SC(=NCc3ccccc3OC)NC2=O)cc1 (configuration not stated)	1	-2	8	-2	.	.
COc1ccc(Nc2nc(Nc3ccc(OC)cc3)nc(-n3[nH]c(=O)c(C)c3C)n2)cc1	-3	43*	17	-3	.	.
CCOc1ccc(NC(=S)N2CCN(S(=O)(=O)c3ccccc3)CC2)cc1	-4	11	-128	31*	1	-1
COc1ccc2c(CC(=O)Nc3ccc(OC)c(NS(=O)(=O)c4ccc(F)cc4)c3)coc2c1	3	-9	-118	19*	6	1
SMILES	HTR5A ag ctr	HTR5A inv ctr	MOR-DOR inv ag	MOR-DOR ag	MOR-DOR ag conf	HTR5A ag ctr2
COc1cc(/C=N/NC(=O)c2ccccc2O)ccc1OCC(=O)Nc1ccccc1	2	18	17	-3	.	.
CN1C(=O)c2cccc3c(S(=O)(=O)Nc4ccc(O)c(C(=O)O)c4)ccc1c23	3	-9	-9	1	.	.
CC(Oc1ccccc1Cl)C(=O)N(Cc1cccs1)C1CCS(=O)(=O)C1 (configuration not stated)	7	-21	7	-1	.	.
O=C(CCl)N(CCCNC(=O)C(F)(F)F)c1ccc([N+](=O)[O-])cc1	-1	-8	-94	18*	28*	29*
CCn1c(=O)c(C(=O)NCc2cccnc2)c(O)c2ccccc21	-1	2	-111	19*	29*	0
CCN(Cc1ccc(NC(C)=O)cc1)CC1CCCN(CCc2cccc(OC)c2)C1 (configuration not stated)	-1	5	-7	1	.	.
CCOC(=O)C1CCCN(S(=O)(=O)CCNC(=O)c2ccc3c(c2)OCO3)C1 (configuration not stated)	0	-4	11	-2	.	.
CN(C)c1ccc(C(CNC(=O)Cc2cccc3ccccc23)N(C)C)cc1 (configuration not stated)	-4	-6	-209	39*	45*	1
Cc1cc(C)cc(Oc2coc3cc(OC(=O)c4cccnc4)ccc3c2=O)c1	-4	13	-118	22*	2	0
O=C(Nc1ccccn1)c1cc2cc([N+](=O)[O-])ccc2s1	2	2	-303	61*	31*	4
CN(C)C(CNC(=O)/C=C/c1cccc(Cl)c1)c1ccccc1 (configuration not stated)	-3	9	i	275*	10	6
Oc1ccc(/C=N/Nc2nc(-c3ccc(Cl)cc3)cc(C(F)(F)F)n2)cc1	5	-14	-124	24*	0	2
O=C(Nc1ccncc1)c1cc(-c2cccc(Br)c2)nc2ccccc12	26*	-56	-336	52*	11	6
COc1cccc(NC(=O)c2cc(-c3ccccn3)nc3ccccc23)c1	3	-24	0	0	.	.
Cc1ccc(Cl)cc1NC(=O)CNCC(c1ccccc1)N(C)C (configuration not stated)	4	-12	-228	50*	76*	1
COc1ccc(C(CNC(=O)COc2ccc(Cl)cc2C)N2CCCCC2)cc1 (configuration not stated)	-1	8	13	-3	.	.
CN(C(=O)c1cccc(NC(=O)Cc2ccc(NC(=O)C3CCCN(C(=O)CCc4ccccc4)C3)cc2)c1)C1CCCC1 (configuration not stated)	0	2	-16	4	.	.
Cc1nnc(SCC(=O)Nc2nccs2)n1C(C)C	0	6	15	-3	.	.
